Data: PubChem BioAssay AID504891 (National Center for Advancing Translational Sciences (NCATS), 2011)
Out of some 390,000 compounds screened, about 35 (0.009%) were called active. Not shown: some 6% with an inconclusive outcome. The sample as a whole holds a higher share of actives than the screen did. Values without a mark were called inactive. Calls come from the whole dose curve; as a rule, active = well fitted inhibition curve with a large enough effect in the polarisation, with a control signal flat (not every such curve was filed as active); inconclusive = small, poorly fitted or top-dose-only effect, or effect the other way, or a change in a side signal; inactive = no such curve, though single readings can be large or run the other way; the % refers to the polarisation.

biological target: Peptidyl-prolyl cis-trans isomerase NIMA-interacting 1 (Homo sapiens) (UniProt Q13526); assay: qHTS Assay to Find Inhibitors of Pin1; settings: Pin1 FP peptide displacement, HiFluor488, 10 min; series mostly up to 115 µM; activity, negative = inhibition: at the top concentration
Description: NIH Molecular Libraries Probe Production Network [MLPCN]
NIH Chemical Genomics Center [NCGC]
The unique chemical properties of Pro allow for the adoption of two completely distinct amide bond conformations (cis and trans). Peptidyl-prolyl cis/trans isomerases (PPIases) are evolutionary conserved enzymes that catalyze cis/trans isomerization of peptidyl-prolyl peptide bonds. Distinct from all other PPIases such as cyclophilins and FK506-binding proteins (FKBPs), Pin1 binds a subset of phos.Ser/Thr-Pro-containing proteins using its protein-targeting WW domain and isomerizes only specific phos.Ser/Thr-Pro bonds, which cannot be effectively catalyzed by other known PPIases.
Pin1-catalyzed conformational regulation can control a spectrum of activities of many key regulators in diverse cellular processes such as cell growth, genotoxic and other stress responses, immune response, germ cell development, neuronal differentiation and survival. Pin1 has emerged as a novel molecular timer that modulates its multiple targets at various steps of a given cellular process to synergistically control the amplitude and duration of a cellular response or process. Importantly, Pin1 is tightly regulated by multiple levels and its deregulation has an important role in a growing number of pathological conditions, including cancer, Alzheimer's disease, aging, asthma and microbial infection, providing a potentially new therapeutic option.
The goal of this screen is to find small-molecule inhibitors of Pin1 using a fluorescence polarization competition assay. A HiFluor-488-labeled peptide binds to the active site of Pin1 and can be displaced by compounds. Compounds were screened as a concentration-titration series that ranged from 57 uM to 0.7 nM.
NCGC Assay Protocol Summary:
Pin1 (0.6 uM) was dispensed into black, solid 1536-well plates at 2 uL/well in 10 mM HEPES (pH 7.5), 10 mM NaCl, 0.01% Tween20, 1 mM DTT, and 1% glycerol. Then, 23 nL of compounds or DMSO were delivered to each well using a pin tool. Two uL of Pin1-1b-HiFluor488 peptide (10 mM HEPES (pH 7.5), 10 mM NaCl, 0.01% Tween20, 1 mM DTT, and 1% glycerol, 0.02 uM Pin1-1b-HiFluor488) was then dispensed, and plates were incubated at room temperature for 10 min. The plates were measured on a ViewLux plate reader for fluorescence polarization signal using a 480/20 nM nm excitation filter and 540/25 nM nm S and P emission filters with a 20 second exposure. The %Activity was determined from the corrected fluorescence polarization values. Unlabeled Pin1-1c peptide was used as a control (3.5 mM two-fold serial; 20 uM final concentration) along with a 1x (0.3 uM) and 0x (no-enzyme) Pin1 enzyme control to normalize %Activity of identified inhibitors; 0x enzyme values corresponded to 100%Activity (full inhibition), while 1x Pin1 enzyme values were used to normalize 0%Activity (no inhibition).
Concentration-response curves were fitted to the signals arising from the resulting fluorescence polarization. The concentration-effect curves were then classified based on curve quality (r2), response magnitude and degree of measured activity, and compounds were subsequently categorized based on their curve class.
Keywords: Peptidyl prolyl isomerase, Pin1, fluorescence polarization, MLSMR, MLPCN, NIH Roadmap, qHTS, NCGC
Potency is the fitted concentration of half-maximal effect.

Sequence of Peptidyl-prolyl cis-trans isomerase NIMA-interacting 1 (Homo sapiens) (Q13526 whole entry, looked up): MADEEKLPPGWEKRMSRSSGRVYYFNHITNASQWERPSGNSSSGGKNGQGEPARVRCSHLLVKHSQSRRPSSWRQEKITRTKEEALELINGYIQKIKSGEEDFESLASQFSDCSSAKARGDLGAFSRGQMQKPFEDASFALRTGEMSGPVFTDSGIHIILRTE

Compound	activity, negative = inhibition [%]	Potency
Cc1cc(C)n2ncc(C(=O)N3CCCC3)c2n1	-11.3	–
O=C(CSCc1cnn(-c2ccccc2)c1-n1cccc1)NCc1ccc(Cl)cc1	26.7	–
Cc1ccc(C(=O)NC2CCN(C#N)CC2)cc1	5.3	–
O=C(CC1Oc2ccc(Cl)cc2NC1=O)NCc1ccccc1 (centres undefined)	1.66	–
CCOC(=O)c1c(N)n(-c2cccc(C)c2C)c2nc3ccccc3nc12	2.25	–
CN(C(=O)COC(=O)c1cc(-c2ccco2)nc2ccccc12)C1CCS(=O)(=O)C1 (centres undefined)	–	35.5 µM (active)
CNC(=O)CN1C(=O)c2cccnc2Sc2ccccc21	8.77	–
Cn1nnnc1Sc1ncnc2scc(-c3ccccc3[N+](=O)[O-])c12	0.265	–
COc1ccc(OC)c(NC(=O)CN2CCCN(Cc3cc(C)ccc3C)S2(=O)=O)c1	-5.1	–
Cc1ccc(Nc2c(-c3ccc(Cl)cc3)nc3sccn23)c(C)c1	1.8	–
COc1cccc(C(=O)NC2CCN(C#N)CC2)c1	-5.15	–
Cc1ccc2sc(N(Cc3cccnc3)C(=O)C3COc4ccccc4O3)nc2c1C (centres undefined)	6.41	–
CC(=O)NC(c1cccs1)c1cc(Cl)c2cccnc2c1O (centres undefined)	0.471	–
COCCNC(=O)CSc1nc(-c2ccccc2)[nH]c1-c1ccc(C)cc1	1.52	–
Cc1ccccc1CNC(=O)C(=O)NCC(c1cccs1)S(=O)(=O)c1cccs1 (centres undefined)	-12.7	–
O=[S+]([O-])(c1ccc2c(c1)OCCO2)N1CCN([S+](=O)([O-])c2c(Cl)cc(Cl)cc2Br)CC1	13.4	–
COc1ccc(C2Nc3ccccc3C(=O)N2Cc2ccccc2)cc1COc1ccc(C(N)=O)cc1 (centres undefined)	29.2	–
COc1ccc(OCc2ccc(-c3nc(C#N)c(N4CCN(c5ccccc5)CC4)o3)o2)cc1	-7.37	–
O=S(=O)(c1ccc2c(c1)OCCO2)N1CCN(S(=O)(=O)c2cc(F)ccc2F)CC1	-1.33	–
Cc1ccc(C)c(N2CCN(C(=O)C3CCC(CNS(=O)(=O)c4cccs4)CC3)CC2)c1 (centres undefined)	38.7	–
Cc1cc(C(=O)OCC(=O)N2C(C)CCCC2C)c2ccccc2n1 (centres undefined)	3.11	–
COc1cccc(C2c3c(ncn(-c4cccc(Br)c4)c3=N)Oc3ccc4ccccc4c32)c1 (centres undefined)	14.3	–
CC(Nc1ncnc2ccc(-c3ccc4c(c3)OCO4)cc12)c1ccco1 (centres undefined)	14.7	–
COc1ccc(Br)cc1C1C2C=CCC(C)C2C(=O)N1Cc1ccccc1 (centres undefined)	-1.96	–
CCn1c(C)c(C)c2cc(C(=O)NCCc3cc(OC)ccc3OC)ccc21	23.6	–

Compound	activity, negative = inhibition [%]	Potency
COc1ccc(C2Nc3cccc(OC)c3C(=O)N2Cc2ccccc2)cc1COc1ccc(NC(C)=O)cc1 (centres undefined)	34.9	–
CC(=O)OCC(NC(=O)C(Cc1ccccc1)NC(=O)OC(C)(C)C)C1OC(n2ccc(=O)[nH]c2=O)C(OC(C)=O)C1OC(C)=O (centres undefined)	-9.82	–
Cc1ccc(-c2nc(=N)sn2Cc2ccccc2)cc1	0.942	–
O=C(O)c1ccc(Cn2c(SCc3ccc(F)cc3)nc3ccncc32)cc1	-0.106	–
COc1ccc(-c2onc(C)c2C)cc1S(=O)(=O)NCc1cccs1	-1.97	–
CCCCN(CC)CCCNC(=O)Cn1ncc2c([nH]c3ccc(C)cc32)c1=O	-1.71	–
COc1ccc(CNC(=O)COCc2cc(-c3cccs3)on2)cc1OC	-2.23	–
O=S1(=O)N=C(Oc2cccc(Br)c2)c2ccccc21	6.87	–
NC(=O)C1CCN(C(=O)c2cccc(NC(=O)c3nsc4ccccc34)c2)CC1	-12	–
N#Cc1nc(NCc2ccc(Cl)c(Cl)c2)c2ncn(CCCO)c2n1	-3.83	–
CCCN(CCC)CCNC(=O)Cn1cnc2sc(C)c(S(=O)(=O)N3CCC(C)CC3)c2c1=O	-1.59	–
Cc1c(-c2cccc(NC(=O)C(C)(C)C)c2)nc2ncccn12	4.16	–
O=C1CCc2cc(S(=O)(=O)Nc3cccc(Oc4ccccc4)c3)ccc2N1	4.76	–
CCc1cccc(C)c1NS(=O)(=O)c1ccc(-c2cc(C)no2)s1	12.7	–
CCOC(=O)c1ccc(NC(=O)CC2C(=O)N(c3ccccc3)C(=O)N2Cc2cccs2)cc1 (centres undefined)	13.3	–
O=c1c2ccccc2nc2sc(Nc3ccc4c(c3)OCO4)nn12	-1.55	–
COc1ccc(OC)c(NC(=O)CSc2nc3ccccc3nc2N2CCCCC2)c1	32.3	–
COc1cccc(C(=O)N(Cc2cccc(Cl)c2)Cc2ccco2)c1	-2.34	–
COc1cc(OC)c2c(c1C(CCN1CCCCC1)c1ccc(N(C)C)cc1)OC(=O)CC2c1ccc(N(C)C)cc1 (centres undefined)	4.39	–
CCCS(=O)(=O)N1CCC(n2c(C(F)(F)F)nc3cccnc32)CC1	1.49	–
O=c1c2ccccc2nc2sc(Nc3ccc(Oc4ccccc4)cc3)nn12	-0.254	–
O=C(NCC1CC1)C1(C(F)(F)F)C/C(=C\CCO)CCCO1 (centres undefined)	3.33	–
COC(=O)c1cnn(-c2ccc(C(=O)Nc3ccc(OC(F)(F)F)cc3)cc2)c1N	-8.42	–
Cc1ccc(Cn2c(=O)n(-c3ccc(C)cc3)c(=O)c3c2c2cc(C)ccc2n3C)cc1	-5.52	–
